gsp ag = activates gsp, the McCune-Albright syndrome mutation | gsp mutant cells, cAMP HTRF, 30 min | Potency, µM (doses to about 76.9 µM), without a hit: at the highest dose activation (cAMP increase), hits mostly activators | 0.13% of 340,000 active | AID 624287; active = well fitted activation curve with a large enough effect; inconclusive = small, poorly fitted or top-dose-only effect, or another doubt; inactive = no such curve, though single readings can be large or run the other way; cell line not stated here;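 also: phosphodiesterase inhibitor Ro 20-1724 added with compounds to block cAMP breakdown; potency is read from the fitted curve at half-maximal effect; nearly all actives have a fitted effect of over 60% in size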
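Cells stably selected in G418 were plated at 2000/well, grown 16-24 hr, then given compounds in DMSO with the PDE inhibitor […] (300 uM solution added) for 30 min at 37C; cAMP was read by HTRF.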
gsp antag = gsp mutant antagonism. AID 624288. gsp-mutant cells, cAMP HTRF, 30 min. Potency, µM (titrated, usually from 76.9 µM), without a hit: top-dose activity change, negative = inhibition, actives largely listed as inhibitors. 0.4% of 340,000 active; calls by dose curve; cell line not stated here;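 also: intracellular cAMP measured with PDE inhibitor Ro 20-1724 present during compound exposure; potency is read from the fitted curve at half-maximal effect; % is scaled to controls: 0 for no effect and ±100 for the full control effect; nearly all actives have a fitted effect of over 65% in size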
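HTRF cAMP measurement after 30 min RT detection following 30 min, 37C compound treatment alongside […] (added as 300 uM solution) in G418-selected cells seeded at 2000/well and grown 16–24 h.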
BRCA1 expr up = increases BRCA1 expression | AID 624202 | Potency, µM (top dose mostly 46.1 µM), for the others: at the highest dose activation, actives largely listed as activators | 1.1% of 380,000 active | MCF7-BRCA1-FFLuc reporter, luminescence, 48 h; response scale: scaled: vehicle 0%, 10 µM genistein 100%; also: potency is read from the fitted curve at half-maximal effect; nearly all actives have a fitted effect of over 80% in size
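Compounds are tested at multiple concentrations on MCF7 BRCA1-luciferase reporter cells seeded at 2000 per well; after 48 h, a single luminescence end-point is taken and curves fitted to the normalized data.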
IL-2 act = activates IL-2 in a cell-based reporter assay; AID 652025; activation, % (series mostly up to about 46 µM); 0.065% of 360,000 active; IL-2 activation reporter assay, cell-based qHTS; stimulated with anti-CD3/CD4/CD28 beads; in transgenic mouse T cells; in the data active = activation above about 50%; inconclusive = mostly about 30% to 49%; also: 0% is about no effect
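Using fluorescent plate cytometry, EGFP and DsRed are detected in transgenic mouse T cells stimulated 18 h at 37 degrees C with antibody-coated beads after 60 min compound pretreatment.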
IDH1 R132H inh = human IDH1 R132H inhibition; Potency, µM (highest dose often 76.6 µM), for inactives: top-dose activity change, negative = inhibition, most hits filed as inhibitors; IDH1-R132H enzyme, NADPH consumption, diaphorase/resazurin fluorescence; O75874; 0.093% of 390,000 active; also: potency is read from the fitted curve at half-maximal effect; % is scaled to controls: 0 for no effect and ±100 for the full control effect; nearly all actives have a fitted effect of over 65% in size
Target sequence (O75874 whole entry R132H, stated change not applied): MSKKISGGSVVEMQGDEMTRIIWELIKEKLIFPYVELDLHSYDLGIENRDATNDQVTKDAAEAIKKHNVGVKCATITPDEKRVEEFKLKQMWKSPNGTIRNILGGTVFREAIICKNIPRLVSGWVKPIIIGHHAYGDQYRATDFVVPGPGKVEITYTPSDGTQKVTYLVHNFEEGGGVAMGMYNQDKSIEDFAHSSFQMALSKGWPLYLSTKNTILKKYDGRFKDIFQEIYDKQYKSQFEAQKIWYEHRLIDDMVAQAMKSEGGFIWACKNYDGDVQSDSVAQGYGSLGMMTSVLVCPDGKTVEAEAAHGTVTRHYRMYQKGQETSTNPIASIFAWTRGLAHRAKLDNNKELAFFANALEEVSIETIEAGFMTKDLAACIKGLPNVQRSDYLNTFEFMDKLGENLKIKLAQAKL
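IDH1-R132H (0.5 ug/mL dispensed) in pH 7.5 Tris buffer was preincubated 30 min with compound, then given a substrate mix of 0.016 mM NADPH and 2 mM alpha-KG for 80 min at room temperature; remaining NADPH was read by diaphorase/resazurin fluorescence.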
* = called active by the depositor; ? = inconclusive; · = no result given; [ ] = another dose, or the depositor's remark. Shown are actives, neighbours in structure and some others; about 1.5% of the full set was active somewhere. Unless noted, calls follow the shape of the dose curve; as a rule, active = well fitted curve in the direction sought with a large enough effect; inconclusive = small, poorly fitted or top-dose-only effect, or another doubt; inactive = no such curve, though single readings can be large; an effect the other way counts as inactive or inconclusive.

SMILES	gsp ag	gsp antag	BRCA1 expr up	IL-2 act	IDH1 R132H inh
Cc1cc(C(=O)Nc2ccc3[nH]ccc3c2)no1	12%[15.4 µM]	8%	6.3µM*	0	0%
COc1ccc(N2CCN(C(CNC(=O)C(=O)NC3CCCC3)c3ccco3)CC2)cc1 (configuration not stated)	12%	7%	6%	1	9%
CCc1cccc(C)c1NC(=O)CC(C)(C)CC(=O)O	-2%[15.4 µM]	1%	1%	1	5%
CCOC(=O)c1sc2nc(NC(=O)C3CC3)sc2c1C	16%	5%	13%	-3	14%
CS(=O)(=O)c1ccccc1COC(=O)Nc1ccc(Cl)cc1	0%	-6%	61%	-1	0%
O=C(NNC(=O)c1cccc(S(=O)(=O)N2CCN(c3ccccc3)CC2)c1)c1ccc(Cl)cc1	11µM*	-9%	-24%	-1	-3%
O=C(CSc1ccccc1)Nc1nccs1	-9%	8%	20%	-3	8%
Cc1ccc(NC(=O)CN2C(=O)N/C(=C/c3ccc(C)s3)C2=O)cc1	-1%	23%	-6%	53*	2%
Cc1cc(Cl)ccc1NC(=O)CN(c1ccccc1Br)S(C)(=O)=O	·	·	·	·	4%
COc1ccc(S(=O)(=O)NCC(c2ccco2)N2CCN(c3ccccc3F)CC2)cc1OC (configuration not stated)	·	·	·	·	-9%
Cc1ccc2nc(-c3ccc(C)o3)c(Nc3ccc(F)cc3)n2c1	·	·	14%	·	·
CN(C(=O)CSc1nnc(-c2ccccc2F)o1)c1ccccc1	-1%[15.4 µM]	2%	11µM*	0	2%
Cc1ccc(Nc2nc(CSc3nnc(-c4ccccc4)n3C)cs2)cc1	-12%	-14%	3.5µM*	-2	-7%
COc1cc(C)ccc1OCCCOc1ccccc1Cl	10%	0%[15.4 µM]	13µM*	0	1%
COc1cccc(C(=O)Nc2ccccc2N2CCCC2)c1	5%	-7%	0%	0	0%
Nc1c(C(=O)c2ccccc2)oc2ccccc12	12%	-1%	19%	-2	12%
Cc1ccc(C(C(=O)NC2CCCC2)N(C(=O)CCC(=O)Nc2cc(C)on2)c2ccccc2)cc1 (configuration not stated)	-17%	0%	-8%	4	4%
O=C(NCc1ccc(F)cc1)Nc1ccccc1	?	1%	10µM*	-2	-6%
O=C(NC1CCCC1)c1cc2cc(Br)ccc2o1	2.5µM*	8%	3.2µM*	-1	4%
O=C(COC(=O)c1cc(F)c(F)cc1Cl)NC1CCCCCC1	-2%	·	1%	0	6%
Cc1ccc(NC(=O)CN2CCCCCC2)c(Br)c1	29%	12%	11µM*	0	2%
CCOC(=O)c1cnc(SCc2cccc(C)c2)nc1N	-25%	-3%	10µM*	-1	2%
COc1cc2nc(N(C)C)nc(NC3CCN(C)CC3)c2cc1OC	·	·	-55%	·	·
CCc1ccc(NC(=O)C(=O)NCc2ccccn2)cc1	-1%[15.4 µM]	10%	3.5µM*	0	0%
O=C(NC1CCCCC1)C(c1ccc(F)cc1)N(Cc1ccco1)C(=O)Cn1nnc2ccccc21 (configuration not stated)	-22%	2%	-47%	1	-18%
SMILES	gsp ag	gsp antag	BRCA1 expr up	IL-2 act	IDH1 R132H inh
CC(C)c1ccc(NC(=O)c2cnn(-c3ccccc3)c2NC(=O)c2ccco2)cc1	?	40µM*	-24%	1	-4%
COc1ccc(C(C)=O)cc1CSc1nnc(Nc2ccc(C)cc2C)s1	-14%[15.4 µM]	-29%	-37%	-4	6%
CCN(CC)c1ccc(/C=N/N2CCOCC2)c(O)c1	3%[15.4 µM]	19%	6.3µM*	0	3%
CC(=O)c1ccc(NC(=S)NCCc2ccccn2)cc1	12%	0%	10µM*	-1	-3%
O=C(Nc1ccc(Br)cc1)Nc1ccccc1F	4%	-7%	?	-3	10%
CCn1c(=O)n(CC)c2cc(N3CCCCC3)c(NC(=O)Nc3cc(Cl)ccc3OC)cc21	·	·	·	·	-15%
COc1ccc(Cn2c(-c3ccc(C)cc3)nc3c(c(=O)c4ccccc4n3C)c2=O)cc1	-7%	25µM*	-46%	0	5%
O=C(/C=C/c1c(F)cccc1Cl)N1CCOCC1	17%	10%	10µM*	-4	-7%
Cc1ccc(C(=O)N(Cc2nnc(-c3ccc(Cl)cc3)o2)C2CC2)o1	14%	-12%	1%	0	-14%
Cc1csc(SCC(=O)Nc2ccccc2)n1	17%	5%	-1%	0	-9%
COc1cccc(CN2C(=O)C(C)N(C(=O)c3c(F)cccc3F)c3ccccc32)c1 (configuration not stated)	-19%	35µM*	-46%	-1	12%
COc1ccc(C(=O)N2CCc3ccccc32)cc1	21%	0%	11µM*	-2	15%
N/C(=N\OC(=O)C1CCCCC1)c1ccccn1	6%	11%	11µM*	0	0%
C=CCSC1=NNC(c2ccc(C(C)(C)C)cc2)=NN1	3%[15.4 µM]	7%	7.1µM*	-4	8%
Cc1cc(C(=O)CSc2nnnn2C)c(C)n1-c1ccc2c(c1)OCCO2	17%	-14%	7.9µM*	-1	29%
CN(C(=O)CCN1C(=O)/C(=C/c2ccc(F)cc2)SC1=S)C1CCS(=O)(=O)C1 (configuration not stated)	-3%	·	-50%	-2	9%
COCCNc1nc2cc(-c3ccc(C)cc3)sc2c(=O)n1C	·	·	88%	2	·
Cn1c(=O)c(=O)n(C)c2cc(S(=O)(=O)N3CCN(c4ccccc4)CC3)ccc21	·	·	·	·	0%
Brc1ccc(-c2nnc(Cc3ccccc3)o2)cc1	-5%	-9%	11µM*	0	-7%
CCN(CC)CC(=O)Nc1scc2c1c(=O)oc1ccccc12	7%[15.4 µM]	2%	11µM*	1	3%
Cc1cccn2c(=O)c(/C=C3\SC(=S)NC3=O)c(NCCCN3CCOCC3)nc12	10µM*	16%	-6%	-2	2%
COC(=O)c1c(-c2ccc(S(C)(=O)=O)cc2)sc2ccc(OC)cc12	1%	?	4.5µM*	-2	13%
Cc1ccc(OC(F)F)c(NC(=O)Nc2cccc(C(F)(F)F)c2)c1	-1%	35µM*	-93%	-4	-2%
COc1ccc(C2=NOC(CN3C(=O)c4ccccc4S3(=O)=O)C2)cc1 (configuration not stated)	5%	-19%	2.8µM*	0	0%
N/C(Cc1ccc(Cl)cc1)=N\OC(=O)c1ccccc1	37%	7%	12%	0	22%
COc1cc2cc(CNc3ccccc3)c(=O)n(CC(=O)Nc3cccc(Cl)c3C)c2cc1OC	·	·	2%	·	-5%

Source: PubChem BioAssay
